This is an account of results in paper PMC12136788.

Whole data set: some 5,800 sequences, median “enrichment r” near 0.68, cut for the highest 2% near 11. Not all results are given here.

T1: UNK ZnF1-6 (called full-length) (human, UniProt Q9C0B0 30-357)
T1 sequence: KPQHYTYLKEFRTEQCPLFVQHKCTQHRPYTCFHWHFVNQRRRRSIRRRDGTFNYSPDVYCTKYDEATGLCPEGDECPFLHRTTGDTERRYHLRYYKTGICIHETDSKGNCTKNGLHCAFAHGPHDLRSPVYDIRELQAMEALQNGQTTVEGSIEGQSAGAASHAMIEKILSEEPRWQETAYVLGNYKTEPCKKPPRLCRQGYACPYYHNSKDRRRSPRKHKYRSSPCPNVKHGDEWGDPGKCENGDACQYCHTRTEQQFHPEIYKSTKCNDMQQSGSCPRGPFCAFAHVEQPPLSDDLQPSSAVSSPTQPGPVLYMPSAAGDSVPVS

B1: chr6:21593967:21594078:+|5pUTR|ENSG00000124766|unk|FALSE|bound_elsewhere (ssRNA)
RNA: GGGAGUUCUACAGUCCGACGAUCUUAGUGCCGAUUCCGCCCACAGAGAGUCCUGGAGCCACAGUCUUUUUUGCUUUGCAUUGUAGGAGAGGGACUAAGUGCUAGAGACUAUGUCGCUUUCCUGAGCUACCGAGAGCGCUCGUGCAACAGAGGAUUGAGCAUCA
B2: chr9:88477803:88477904:+|3pUTR|ENSG00000106723|msi1|FALSE|bound_elsewhere (ssRNA)
RNA: GGGAGUUCUACAGUCCGACGAUCGACAAUACAAGACAUGAAUCUAUGUAUAAAAUUUAUCGGCCUUUCUCAUUUACCUGCUCUAGUAUUAUUGUAUUGUGUGUGCGUGCGUGUGUGAUGUCAGGCUGCCACGUAAAACUUCAGCAACAGAGGAUUGAGCAUCA
B3: chr17:68278117:68278284:-|CDS|ENSG00000108932|unk|FALSE|unique (ssRNA)
RNA: GGGAGUUCUACAGUCCGACGAUCGCUUUGUUCCAAAGCCAAUGUGUAUACUGAAGUGCCUGAUGGAGGAUGGGGCUGGGCGGUAGCUGUUUCAUUUUUCUUCGUUGAAGUCUUCACCUACGGCAUCAUCAAGACAUUUGGUGUCAACAGAGGAUUGAGCAUCA
B4: ENSG00000112146:stop:overlap|stop_codon|ENSG00000112146|stop_codon|NA|stop_codon (ssRNA)
RNA: GGGAGUUCUACAGUCCGACGAUCACACCCCCUUGUUCUUCGCCAGAGUAAGGAGCUACACAGCUUUCUCAGAAAGGCCUCUGUAGAGCCUCAAGUCCAGUCCUCUAUCACUUUUGCAUGAAUUAAAGUAUAUAGCGCAAAAGACAACAGAGGAUUGAGCAUCA
B5: ENSG00000070961:be:win_5851|3pUTR|ENSG00000070961|bound_else_gene|NA|bound_elsewhere_windowed (ssRNA)
RNA: GGGAGUUCUACAGUCCGACGAUCAUGAAUGUAAUUACCAAAAGAUUUAGAAGUGCAUGUGCUUUGGAGGAUUUGUAUUGAGCUUUUACAGUAUUCAUUUUUCAACUCAAGGCAAUGGCUUUCUACACCAACUCUAAUCCAUAACAACAGAGGAUUGAGCAUCA
B6: ENSG00000070961:be:win_3451|CDS|ENSG00000070961|bound_else_gene|NA|bound_elsewhere_windowed (ssRNA)
RNA: GGGAGUUCUACAGUCCGACGAUCAGGAUAGAAGAUUCAGAGCCUCAUAUCCCCCUUAUUGAUGACACUGAUGCCGAAGAUGAUGCUCCUACAAAACGUAACUCCAGUCCUCCACCCUCUCCCAACAAAAAUAACAAUGCUGUUCAACAGAGGAUUGAGCAUCA
B7: chr11:61866962:61867357:+|3pUTR|ENSG00000134824|msi1|FALSE|unique (ssRNA)
RNA: GGGAGUUCUACAGUCCGACGAUCAGAUUCAGGGGAAGGGCAGGCACCAACAACUCAGAAUGGGGGCUUUCGGGGAGGGCGCCUAGUCCCCCCAGCUCUAAGCAGCCAGGAGGGACCUGCAUCUAAGCAUCUGGGUUGCCAUGGCAACAGAGGAUUGAGCAUCA
B8: chr2:32508095:32508220:+|CDS|ENSG00000115760|unk|total|mutant (ssRNA)
RNA: GGGAGUUCUACAGUCCGACGAUCAGCCGAAGCCGCUUCUGCUGUCUGCCUCCGACUACAUCGUCCACGGGAUGCCAGCACAUCCGGCCUUUCACAAAUUAAAUUAUUGGGGCUCACUGCUUUUGGUACCACCUCUUCUGCAACCAACAGAGGAUUGAGCAUCA
B9: chr14:92797766:92797867:+|CDS|ENSG00000066455|msi1|total|mutant (ssRNA)
RNA: GGGAGUUCUACAGUCCGACGAUCCAUUUUGUGCGAAGAAAAAAGUCAGAACCUGAUGAUGAGCUGCUGUUUGAUUUUCUUAACCGUUCACAGAAGGAGCCUACCGGGAGGGUGGAAAUCAGAAAGGAAAAAGGCAAGACACCUCAACAGAGGAUUGAGCAUCA
B10: chr18:70325936:70326038:+|CDS|ENSG00000170677|unk|total|mutant (ssRNA)
RNA: GGGAGUUCUACAGUCCGACGAUCAGCUUUCGCUCCCAUGGUAAAACACUUCACACCCGAAUUGAGCACUCAAAUGGCCGGUUCCGCUUUUAUGAACAGCCAGAUGUGGAAGGACAUACGUCCACCGUUGAUCUAAUUGAGCAUCAACAGAGGAUUGAGCAUCA
B11: chr11:43405833:43405939:+|CDS|ENSG00000052841|unk|FALSE|unique (ssRNA)
RNA: GGGAGUUCUACAGUCCGACGAUCGGCCCAAACCCCUGACUGUUCCAUAACUGACUUCAGAAAAAGCCACACUCUGUCCUACUUAGUCAAAGAAUUAGAGGUUCGCAUGGAUCUGAAAGCCAAAAUGCCAGAUGACCAUGCACGCAACAGAGGAUUGAGCAUCA
B12: chr6:1612588:1612689:+|3pUTR|ENSG00000054598|msi1|total|mutant (ssRNA)
RNA: GGGAGUUCUACAGUCCGACGAUCUUUAUUCAUGGACUUGUUUUAAAAUGUAAAUUGCAACACCGUAAUUUAUUUUUAAUUUGCCGUUGGAUGUCGUGGACCAAACGCCAGAAAGUGUUCCCAAAACCUGACGUUAAAUUGCCUCAACAGAGGAUUGAGCAUCA
B13: chr2:111862450:111862553:-|CDS|ENSG00000153107|unk|FALSE|unique (ssRNA)
RNA: GGGAGUUCUACAGUCCGACGAUCUCUUUUUCAGGGGUGCAAAGGUUCAACAUUUCAAGCCAUAAUCAGUCUCCAAAGAGACAUAGUAUUUCUCAUUCUCCAAAUAGUAAUUCUAAUGGCUCCUUUCUUGCACCAGAAACGGAGCAACAGAGGAUUGAGCAUCA
B14: chr7:83961326:83961382:-|CDS_3pUTR|ENSG00000075213|msi1_unk|FALSE|overlapping (ssRNA)
RNA: GGGAGUUCUACAGUCCGACGAUCAAACAGGAGGACCCACGAAUUUGAGAGGGCACCCAGGAGUGUCUGAGCUGCAUUACCUCUAGAAACCUCAAACAAGUAGAAACUUGCCUAGACAAUAACUGGAAAAACAAAUGCAAUAUACAACAGAGGAUUGAGCAUCA
B15: ENSG00000124766:be:win_3951|3pUTR|ENSG00000124766|bound_else_gene|NA|bound_elsewhere_windowed (ssRNA)
RNA: GGGAGUUCUACAGUCCGACGAUCGUUUGGGGGAAAAAAAAGAAAAAAUCAUGCCAGCUAAUCAUGUCAAGUUCACUGCCUGUCAGAUUGUUGAUAUAUACCUUCUGUAAAUAACUUUUUUUGAGAAGGAAAUAAAAUCAGCUGCAACAGAGGAUUGAGCAUCA
B16: chr17:29262523:29262623:-|3pUTR|ENSG00000108256|msi1_unk|FALSE|overlapping (ssRNA)
RNA: GGGAGUUCUACAGUCCGACGAUCACUUUGACUGAUAUUGUAAUUUUCAAAUGUAUAAUAUGUUUACAGAUGUGCCCUGCAUUUAGUCUGCCUUGUUCCUAUUUUGAUUUUUGUUGAGUCUCCUGCCUGCUUGCCAAAAGCUAGCAACAGAGGAUUGAGCAUCA
B17: chrX:149581652:149582231:-|three_prime_utr|ENSG00000267978|control|control|control (ssRNA)
RNA: GGGAGUUCUACAGUCCGACGAUCCAAAUGUUCUUUUAAUGGUCAGUUUAAUGAACUUCACCAUCGAAGUUAAUGAAUGACAGUAGUCACACAUAUUGCUGUUUAUGUUAUUUAGGAGUAAGAUUCUUGCUUUUGAGUCACAUGCAACAGAGGAUUGAGCAUCA
B18: chr15:48879495:48879609:+|3pUTR|ENSG00000255302|msi1|total|mutant (ssRNA)
RNA: GGGAGUUCUACAGUCCGACGAUCGACACUAAAUGUGUGUGAAUGUACAAAGAAAACAAACCAUUGCUUAUGCUGUUAUAUACCCGAGAAAUUUUGUUUUGCUUGCUGUUUUAACUUGACAGAUGAAGGACUUCCGUUGAACUUCAACAGAGGAUUGAGCAUCA
B19: chr16:87831719:87831834:-|3pUTR|ENSG00000103257|msi1_unk|FALSE|overlapping (ssRNA)
RNA: GGGAGUUCUACAGUCCGACGAUCCCUGCGUUUGGAGGCCCCUGGGCUCUCACCCAGUCCCCACCCGCCUGCAGAGAGGGAACUAGGGCACCCCUUGUUUCUGUUGUUCCCGUGAAUUUUUUUCGCUAUGGGAGGCAGCCGAGGCAACAGAGGAUUGAGCAUCA
B20: chr8:93925380:93925481:+|3pUTR|ENSG00000164951|msi1|total|mutant (ssRNA)
RNA: GGGAGUUCUACAGUCCGACGAUCAUUUAUUUCUAAAUGUUUUGACUGGGCAUUUUUCUUUUAAUGAAAUAUGUGGACUGCUCCCGCAAACCCUAUUUUCAGCUACUAUUUGAAUAUUCUUGAACACCACCACUGAAGAGUUUCCAACAGAGGAUUGAGCAUCA
B21: chr14:88572724:88572825:+|CDS|ENSG00000100722|unk|FALSE|unique (ssRNA)
RNA: GGGAGUUCUACAGUCCGACGAUCGUGACACUUACAUAUGGUUCUUCUCGCCCUUCUAUUGAAAUUUAUCGACCACCUGCAAGUAGAAAUGCAGAUAGUGGUGUUCAUUUAAACAGGUUGCAAUUUCAACAGCAGCAGAAUAGUCAACAGAGGAUUGAGCAUCA
B22: chr17:42200006:42200107:-|3pUTR|ENSG00000173757|unk|FALSE|unique (ssRNA)
RNA: GGGAGUUCUACAGUCCGACGAUCAAGCUGCCGUUUGCCUUGGCUUGGUUUCAUACACUGAUUUAUUUUUCUAUGCCAGGCAGUAGAGUCUCUCUGCCUCUGAGGAGCAGGCUACCCGCAUCCCACUCAGCCCCUCCCUACCCCCAACAGAGGAUUGAGCAUCA

In this experiment the target is T1, UNK ZnF1-6 (called full-length). Put plainly: nsRBNS (natural sequence RNA bind-n-seq); RBNS binding buffer (assumed for nsRBNS): 25 mM Tris pH 7.5, 150 mM KCl, 3 mM MgCl2, 0.01% Triton X-100, 500 ug/ml BSA, 20 U/ml SUPERase-In, 4 C; UNK is unkempt and MSI1 is Musashi-1; names of the RNAs are library labels; protein concentration not given here; high values mean tight binding.
As for B1, the binding signal worked out at 0.815 enrichment R.

Molecule B2 yielded a binding signal of 1.09 enrichment R.

B3: the binding signal worked out at 0.822 enrichment R.

The molecule B4 had a binding signal of 0.367 enrichment R.

For B5, the binding signal came to 0.908 enrichment R.

B6 registered a binding signal of 0.813 enrichment R.

B7: the binding signal was determined as 0.948 enrichment R.

Regarding B8, the binding signal was determined as 0.577 enrichment R.

For B9, the binding signal worked out at 0.771 enrichment R.

The molecule B10 yielded a binding signal of 0.461 enrichment R.

In turn, B11 yielded a binding signal of 1.07 enrichment R.

The molecule B12 had a binding signal of 0.325 enrichment R.

For B13, the binding signal was found to be 1.49 enrichment R.

For the molecule B14, the binding signal worked out at 0.962 enrichment R.

As for B15, the binding signal stood at 0.788 enrichment R.

In turn, B16 had a binding signal of 0.807 enrichment R.

For the molecule B17, the binding signal turned out to be 0.441 enrichment R.

Regarding B18, the binding signal amounted to 0.453 enrichment R.

As for B19, the binding signal was 0.701 enrichment R.

Take B20: the binding signal is 0.657 enrichment R.

Take B21: the binding signal turned out to be 0.593 enrichment R.

B22 registered a binding signal of 0.936 enrichment R.
